# Measured values reported in the supplement of paper PMC6279402.
# Counter-ions that a name gives are not always drawn. ± gives the standard deviation of the averaged measurements.
# Tested on: A549
# Assay: relative viability (normalised to negative control = 1, bortezomib = 0) (fraction); higher = less cytotoxic
# Settings: inflammatory serum-free RHB-A with cytokines + LPS; 5 d + 24 h CellTiter-Blue; compound 300 nM; GSK126 pretreatment: 5 uM GSK126
row,Structure (SMILES),relative viability
1,COc1cc(Nc2ncc(F)c(Nc3ccc4c(n3)NC(=O)C(C)(C)O4)n2)cc(OC)c1OC [R406(free base); R406],1.23 ± 0.096
2,Cc1ccc(Nc2nccc(N(C)c3ccc4c(C)n(C)nc4c3)n2)cc1S(N)(=O)=O [Pazopanib Hydrochloride],1.11 ± 0.096
3,CO[C@H]1C(=O)[C@]2(C)[C@@H](OC)C[C@H]3OC[C@@]3(OC(C)=O)[C@H]2[C@H](OC(=O)c2ccccc2)[C@]2(O)C[C@H](OC(=O)[C@H](O)[C@@H](NC(=O)OC(C)(C)C)c3ccccc3)C(C)=C1C2(C)C [Cabazitaxel],0.541 ± 0.061
4,COc1cc(Nc2ncc(F)c(Nc3ccc4c(n3)N(COP(=O)(O)O)C(=O)C(C)(C)O4)n2)cc(OC)c1OC,0.952 ± 0.013
5,CC/C(=C(\c1ccccc1)c1ccc(OCCN(C)C)cc1)c1ccccc1 [Tamoxifen citrate],0.909 ± 0.13
6,CC(C)n1nc(-c2cc3cc(O)ccc3[nH]2)c2c(N)ncnc21,0.37 ± 0.014
7,O=C(O)C(=O)O.[NH-][C@@H]1CCCC[C@H]1[NH-].[Pt+2] [Oxaliplatin],0.79 ± 0.088
8,CCOc1ccn(-c2ccc(F)cc2)c(=O)c1C(=O)Nc1ccc(Oc2ccnc(N)c2Cl)c(F)c1,0.977 ± 0.21
9,CC[C@@]1(O)C(=O)OCc2c1cc1n(c2=O)Cc2cc3c(CN(C)C)c(O)ccc3nc2-1 [Topotecan HCl; Topotecan hydrochloride],0.317 ± 0.026
10,CS(=O)(=O)OCCCCOS(C)(=O)=O [Busulfan],0.916 ± 0.067
11,Cc1cccc(-c2[nH]c(C(C)(C)C)nc2-c2ccc3nccnc3c2)n1,0.799 ± 0.036
12,Cn1cnc2c(F)c(Nc3ccc(Br)cc3Cl)c(C(=O)NOCCO)cc21 [AZD6244(Selumetinib)],0.203 ± 0.028
13,CCC[C@H](NC(=O)/C(C#N)=C/c1cccc(Br)n1)c1ccccc1,0.973 ± 0.14
14,Nc1nc(Cl)nc2c1ncn2[C@H]1C[C@H](O)[C@@H](CO)O1 [Cladribine],0.386 ± 0.1
15,Nc1ncnc2c1c(-c1cccc(OCc3ccccc3)c1)cn2C1CC(CN2CCCC2)C1 (configuration not stated),0.287 ± 0.021
16,Cc1c(NC(=O)OC[C@@H]2COCCN2)cn2ncnc(Nc3ccc4c(cnn4Cc4cccc(F)c4)c3)c12,0.56 ± 0.088
17,Oc1ncnc2[nH]ncc12 [Allopurinol],0.952 ± 0.11
18,COc1cc(N2CCC(N3CCN(C)CC3)CC2)ccc1Nc1ncc(Cl)c(Nc2ccccc2S(=O)(=O)C(C)C)n1,0.211 ± 0.019
19,COc1c2occc2cc2ccc(=O)oc12 [Methoxsalen],0.881 ± 0.026

row,Structure (SMILES),relative viability
1,Nc1ccn([C@@H]2O[C@H](CO)[C@@H](O)C2(F)F)c(=O)n1 [Gemcitabine hydrochloride; Gemcitabine HCl],0.39 ± 0.093
2,CO[C@H]1C[C@@H]2CC[C@@H](C)[C@@](O)(O2)C(=O)C(=O)N2CCCC[C@H]2C(=O)O[C@H]([C@H](C)C[C@@H]2CC[C@@H](O)[C@H](OC)C2)CC(=O)[C@H](C)/C=C(\C)[C@@H](O)[C@@H](OC)C(=O)[C@H](C)C[C@H](C)/C=C/C=C/C=C/1C [Sirolimus; RAPAMYCIN; Rapamycin(Sirolimus); Rapamycin],0.552 ± 0.066
3,COc1cc2nccc(Oc3ccc(NC(=O)C4(C(=O)Nc5ccc(F)cc5)CC4)cc3)c2cc1OC [XL184; Cabozantinib],0.986 ± 0.043
4,CC[C@@H]1C(=O)N(C)c2cnc(Nc3ccc(C(=O)NC4CCC(N5CCN(CC6CC6)CC5)CC4)cc3OC)nc2N1C(C)C (some centres not stated) [BI6727 (Volasertib)],0.227 ± 0.042
5,CC(=O)Nc1cccc(-n2c(=O)n(C3CC3)c(=O)c3c(Nc4ccc(I)cc4F)n(C)c(=O)c(C)c32)c1,0.0602 ± 0.013
6,O=C(NOCC(O)CO)c1cc(Br)c(F)c(F)c1Nc1ccc(I)cc1F (configuration not stated),0.193 ± 0.019
7,C#CCC(Cc1cnc2nc(N)nc(N)c2n1)c1ccc(C(=O)N[C@@H](CCC(=O)O)C(=O)O)cc1 (some centres not stated) [pralatrexate],0.765 ± 0.068
8,CC[C@]1(O)C[C@H]2CN(CCc3c([nH]c4ccccc34)[C@@](C(=O)OC)(c3cc4c(cc3OC)N(C=O)[C@H]3[C@@](O)(C(=O)OC)[C@H](OC(C)=O)[C@]5(CC)C=CCN6CC[C@]43[C@@H]65)C2)C1 [Vincristine sulfate],0.388 ± 0.035
9,C[C@]12CC[C@H](O)CC1=CC[C@@H]1[C@@H]2CC[C@]2(C)C(c3cccnc3)=CC[C@@H]12 [Abiraterone],0.937 ± 0.15
10,OCCn1cc(-c2cnc3nnn(Cc4ccc5ncccc5c4)c3n2)cn1,0.972 ± 0.058
11,Cn1c(=O)c(F)c(Nc2ccc(I)cc2F)c2c(=O)n(C[C@@H](O)CO)cnc21,0.0544 ± 0.0097
12,Cc1cn(-c2cc(NC(=O)c3ccc(C)c(Nc4nccc(-c5cccnc5)n4)c3)cc(C(F)(F)F)c2)cn1 [Nilotinib],1.14 ± 0.17
13,Cc1nc(NC(=O)N2CCC[C@H]2C(N)=O)sc1-c1csc(C(C)(C)C)n1,0.704 ± 0.044
14,C/C=C1\NC(=O)[C@H]2CSSCC/C=C/[C@H](CC(=O)N[C@H](C(C)C)C(=O)N2)OC(=O)[C@H](C(C)C)NC1=O [Depsipeptide],-0.0034 ± 0.0005
15,COc1cc2/c(=N/c3ccc(Br)cc3F)nc[nH]c2cc1OCC1CCN(C)CC1 [Vandetanib],0.742 ± 0.12
16,C=CC(=O)Nc1cccc(Sc2nc(Nc3ccc(N4CCN(C)CC4)cc3)ncc2Cl)c1,0.475 ± 0.1
17,N#CC(=C(/N)Sc1ccccc1N)/C(C#N)=C(/N)Sc1ccccc1N,0.61 ± 0.084
18,Oc1ccc(-c2nc(-c3ccc(F)cc3)c(-c3ccncc3)[nH]2)cc1,1.36 ± 0.066
